Here are results for 40 compounds from PubChem BioAssay (NCI).

About 83,000 compounds went through this panel and 20% of them were active in at least one assay; those are over-represented in the sample as a whole.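 Results are percent growth after 48 hours of single-concentration exposure. 100 means growth as in untreated cells, lower positive values show inhibition; negative values down to -100 show cell death.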 Values without a mark were called inactive. Activity calls are given as the source filed them.

The assay has as its system U251 CNS. Description: NCI-60 one-dose screen, 48 h (100 = growth as untreated, 0 = no growth, -100 = all killed). The conditions noted are these: 10 µM unless noted. As for the experimental part: Growth inhibition of the U251 human tumor cell line is measured as a screen for anti-cancer activity. Cells are grown in 96 well plates and exposed to the test compound for 48 hours. Compounds are tested at a single concentration, which is 10^-5 M for most compounds. The reported endpoint is percent growth (GI% or GIPRCNT), where numbers from 0 - 100% represent growth inhibition, and numbers from -100% - 0 represent cell death. For example, a value of 40 represents 60% growth inhibition. A value of 0 means no net growth occurred over the course of the experiment. A value of -40 indicates 40% of cells at the beginning of the experiment died by the end of the experiment. A value of -100 means all cells are dead at the end of the experiment.
NCI-60 Human Tumor Cell Lines Screen was performed using the standard one-dose NCI protocol, which is described in more detail at https://dtp.cancer.gov/discovery_development/nci-60/default.htm.
Compounds with GIPRCNT values below 10 were considered active. Activity score was based on GIPRCNT using the following formula: […]
Score is 0 for GIPRCNT values of 100 or above, 50 for GIPRCNT values of 0, and 100 for GIPRCNT values of -100.
For `O=C(/C=C/c1cccc([N+](=O)[O-])c1)c1ccc(Nc2nc(Nc3ccc(F)cc3)nc(Nc3ccc(Cl)cc3)n2)cc1`, the growth was 81.1%.

In the case of `COc1cc2ncnc(Nc3ccc(S(=O)(=O)Nc4cc(C)on4)cc3)c2cc1OCCCN1CCOCC1`, the growth is 95.2%.

For `COC(=O)CNC(=O)c1ccc(NC(=O)c2[nH]c(C)c(Cl)c2Cl)c(O[C@H]2CCNC2)c1`, the growth was 101%.

Consider `Cc1ccc(Nc2oc(-c3ccccc3)nc2[P+](c2ccccc2)(c2ccccc2)c2ccccc2)cc1`, for which the growth was -58% (active).

As for `N#C/C(Sc1nc2sc3c(c2c(=O)n1Cc1ccccc1)CCCC3)=C1/SC=C(c2ccc(Cl)cc2)N1c1ccccc1`, the growth is 72.8%.

On to `O=C1/C(=C/c2ccccc2)COc2ccc(O)cc21`, for which the growth was 55.1%.

In the case of `Cc1ccccc1NC(=O)c1sc2nc3c(cc2c1N)CCCC3`, the growth was 23%.

Take `COc1c(O[C@@H]2OC(CO)[C@H](O)[C@H](O)C2O)cc2oc3cc(O)c(CC=C(C)C)c(O)c3c(=O)c2c1CC=C(C)C` (stereo not given in full): the growth is 77.9%.

For the compound `CCOC(=O)c1cc(C(=O)c2cc(OC)cc(OC)c2)n2ncccc12`, the growth is 24.7%.

With `Cn1ccnc1C(=O)/C=C/c1ccc(C(=O)Nc2c(F)c(F)c(F)c(F)c2F)cc1`, the growth is -48.9% (active).

`Cc1ccc(S(=O)(=O)c2nc(-c3ccccc3)oc2S(C)=O)cc1` (stereo not given): the growth was 45.1%.

`COc1cc(OCc2cccc(-c3ccccc3)c2C)cc(OC)c1CN1CCCCC1C(=O)NCCOCCOCCN` (stereo not given): the growth was 25.7%.

As to `CCOc1ccc(-c2cc(C3(S(=O)(=O)c4ccc(C)cc4)CC=CC3)on2)cc1`, the growth was 89.4%.

As for `CN1CCN(CC(=O)N(C)c2ccc(N=C(c3ccccc3)c3c(O)[nH]c4ccc([N+](=O)[O-])cc34)cc2)CC1`, the growth is 73.1%.

Regarding `Cc1ccc(OCCOCCOCCOCCOc2ccc(C)n(O)c2=S)c(=S)n1O`, the growth is 9.43% (active).

As to `CCN1C(=O)N(CC)C2C1NN=c1s/c(=C\c3ccc([N+](=O)[O-])cc3)c(=O)n12` (stereo not given), the growth was 20.8%.

Consider `O=C1/C(=C/c2cccc([N+](=O)[O-])c2)COc2ccc(O)c(O)c21`, for which the growth is -89% (active).

Regarding `N#CSCc1cc(Cl)c(CSC#N)cc1Cl`, the growth is 106%.

On to `O=C(/C=C/c1ccc(Cl)cc1)c1ccc(-n2cc(CN3CCN(c4cc5c(cc4F)c(=O)c(C(=O)O)cn5C4CC4)CC3)nn2)cc1`, for which the growth was 68.6%.

For the compound `O=C(OCc1ccc2c(Br)cc(Br)c(O)c2n1)N1CCN(C(=O)c2cc3ccccc3[nH]2)CC1`, the growth is 12.9%.

As for `Oc1cccc2c1NCCC2`, the growth is 14.7%.

With `C/C=C(/C)C(=O)O[C@@H]1CC(C)(C)CC2C34OC(=O)[C@@]21CC[C@@]3(C)[C@]1(C)CCC2C(C)(C)C(=O)CC[C@]2(C)C1C[C@@H]4O` (stereo not given in full), the growth is 46.9%.

In the case of `O=C(Nc1ccc2c(c1)-c1ccccc1C2)C1CC(=O)N(c2ccc3c(c2)OCO3)C1` (stereo not given), the growth is 19% [50 µM].

As for `COc1ccc(-n2c(=O)n(-c3ccc(-c4nc5ccc(F)cc5s4)cc3)c(=O)c3cccnc32)cc1`, the growth is 96.9%.

In the case of `COC(=O)c1nc(-c2ccccc2)oc1S(=O)(=O)NCC(c1ccc(Cl)cc1)N1CCCCC1` (stereo not given), the growth is 59.6%.

For `COc1ccc(NC(=O)c2ccc(Cl)cc2Cl)cc1`, the growth is 92.2%.

With `O=C(/C=C/c1ccco1)Nc1ncc(Cc2ccc(F)cc2)s1`, the growth was 22.6%.

On to `Cc1cccc(CN(Nc2ccccc2)c2ccccc2)n1`, for which the growth is 91.4%.

In the case of `N#C/C(=C/C=C/c1ccccc1)S(=O)c1ccccc1` (stereo not given), the growth is -81.5% (active).

For `CC1=C2[C@@H](CC1)[C@]1(C)O[C@@](C(C)C)(C[C@H]1OC(=O)CO)[C@H]2OC(=O)CCCc1ccccc1`, the growth is 74.5%.

Regarding `CCOC(=O)c1c(NC(=S)Nc2ccc([N+](=O)[O-])cc2)sc2c1CCCCC2`, the growth was 76.6%.

With `CCCS(=O)(=O)Nc1cccc(Nc2ncnc3cc(NC(=O)CCl)ccc23)c1Cl`, the growth is -93.3% (active).

As for `O=C1C=CC2(O)OC(c3ccccc3)CC(=O)C2=C1O` (stereo not given), the growth is 74.9%.

Turning to `CCOc1ccccc1NC(=O)CCC(=O)OC`, the growth was 105%.

`COc1ccc(N2C(=O)/C(=C/C(Cl)=C/c3ccc([N+](=O)[O-])cc3)SC2=S)cc1`: the growth is -83.1% (active).

For `COC(=O)[C@H](C)NC(=O)[C@@H]1CCCN1C(=O)CNC(=O)[C@H](C)N`, the growth is 103%.

For the compound `Cc1[nH]c(C(=O)Nc2ccc(C(N)=O)cc2OC(C)C)c(Cl)c1Cl`, the growth is 98.2%.

Turning to `O=C(/C=C/c1ccc([N+](=O)[O-])cc1)c1cccc(Nc2nc(Nc3ccccc3)nc(Nc3ccccc3)n2)c1`, the growth was 58%.

Turning to `COc1cc(/C=N/NC(=O)c2ccc3nc(-c4ccc(Cl)cc4)[nH]c3c2)cc(OC)c1OC`, the growth was 53.2%.

Regarding `CC(C)CCc1nc2ccc(NCc3ccc(OCCN4CCC(C)CC4)cc3)cc2[nH]1`, the growth was 71.6%.
